PubChem BioAssay (NCATS)
Values joined by “and” are separate entries in the source; they are usually repeats but may differ in a detail not shown here. Equal entries are not always repeated. Records with an inconclusive call do not appear. Active and inactive are the calls of the source. Unless noted, calls follow the shape of the dose curve; as a rule, active = well fitted curve in the direction sought with a large enough effect; inconclusive = small, poorly fitted or top-dose-only effect, or another doubt; inactive = no such curve, though single readings can be large; an effect the other way counts as inactive or inconclusive.

Assays:
[1] = AP1 Signaling Pathway (AID 357; active = well fitted curve in either direction with a large enough effect, not every such curve was filed as active; also: % is scaled to controls: 0 for no effect and ±100 for the full control effect)
Outline: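 AP-1-bla ME-180 cells with beta-lactamase reporter under AP-1 response element, stimulated with EC50 EGF; compounds titrated, 5 hours at 37 degrees Celsius. CCF4 read at 460/530 nm ratio; positive and negative modulators judged by AC50.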

[2] = target: Cytochrome P450 1A2 (Homo sapiens) (UniProt P05177); test: p450-cyp1a2 (AID 410; calls by dose curve; also: potency is read from the fitted curve at half-maximal effect)
Cytochrome P450 1A2 (Homo sapiens), sequence (P05177 whole entry, looked up): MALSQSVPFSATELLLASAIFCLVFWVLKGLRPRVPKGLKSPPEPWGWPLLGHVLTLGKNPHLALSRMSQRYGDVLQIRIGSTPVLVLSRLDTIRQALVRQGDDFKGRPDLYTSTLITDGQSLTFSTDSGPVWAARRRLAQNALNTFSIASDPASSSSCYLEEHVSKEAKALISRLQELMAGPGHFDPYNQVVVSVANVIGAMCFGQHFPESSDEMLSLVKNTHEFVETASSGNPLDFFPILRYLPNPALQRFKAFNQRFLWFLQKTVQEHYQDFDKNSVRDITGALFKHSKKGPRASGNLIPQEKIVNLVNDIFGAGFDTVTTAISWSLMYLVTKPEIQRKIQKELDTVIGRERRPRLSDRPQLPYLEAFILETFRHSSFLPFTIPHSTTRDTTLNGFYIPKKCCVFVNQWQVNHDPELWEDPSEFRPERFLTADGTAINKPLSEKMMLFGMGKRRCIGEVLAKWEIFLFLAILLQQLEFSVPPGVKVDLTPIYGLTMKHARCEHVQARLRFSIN
Outline: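 Luminescent readout of luciferin formed from Luciferin-ME by human CYP1A2; data normalized against complete inhibition by 57 uM furafylline. Enzyme 20nM, substrate 100uM at Km, 100mM KPO4 buffer, 60 min reaction at room temperature.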

[3] = NFAT Signaling Pathway (AID 444; active = well fitted curve in either direction with a large enough effect, not every such curve was filed as active;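 also: carbachol stimulus at about its EC50 of 1 µM final; % is scaled to controls: 0 for no effect and ±100 for the full control effect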); details: Jurkat NFAT-bla M1, carbachol, beta-lactamase ratio, 5 h; at 17.2 µM (top of the series)
Outline: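 Jurkat cells with NFAT-driven β-lactamase reporter and co-expressed M1 receptor, stimulated with carbachol (final 1 uM, ~EC50), compound titration, 5 h at 37 °C. CCF4 loaded 1 h at RT; 460/530 nm ratio gave %activity and AC50.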

[4] = target: Glucocorticoid receptor (Homo sapiens) (UniProt P04150); test: GR-GFP Redistribution (AID 450;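 active = compounds whose dose series gives a full or clear partial fitted curve of increased nuclear translocation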; also: potency is read from the fitted curve at half-maximal effect); details: U2OS GR-GFP nuclear translocation, laser cytometry, 2 h
Glucocorticoid receptor (Homo sapiens), sequence (P04150 whole entry, looked up, the tested form may be a part): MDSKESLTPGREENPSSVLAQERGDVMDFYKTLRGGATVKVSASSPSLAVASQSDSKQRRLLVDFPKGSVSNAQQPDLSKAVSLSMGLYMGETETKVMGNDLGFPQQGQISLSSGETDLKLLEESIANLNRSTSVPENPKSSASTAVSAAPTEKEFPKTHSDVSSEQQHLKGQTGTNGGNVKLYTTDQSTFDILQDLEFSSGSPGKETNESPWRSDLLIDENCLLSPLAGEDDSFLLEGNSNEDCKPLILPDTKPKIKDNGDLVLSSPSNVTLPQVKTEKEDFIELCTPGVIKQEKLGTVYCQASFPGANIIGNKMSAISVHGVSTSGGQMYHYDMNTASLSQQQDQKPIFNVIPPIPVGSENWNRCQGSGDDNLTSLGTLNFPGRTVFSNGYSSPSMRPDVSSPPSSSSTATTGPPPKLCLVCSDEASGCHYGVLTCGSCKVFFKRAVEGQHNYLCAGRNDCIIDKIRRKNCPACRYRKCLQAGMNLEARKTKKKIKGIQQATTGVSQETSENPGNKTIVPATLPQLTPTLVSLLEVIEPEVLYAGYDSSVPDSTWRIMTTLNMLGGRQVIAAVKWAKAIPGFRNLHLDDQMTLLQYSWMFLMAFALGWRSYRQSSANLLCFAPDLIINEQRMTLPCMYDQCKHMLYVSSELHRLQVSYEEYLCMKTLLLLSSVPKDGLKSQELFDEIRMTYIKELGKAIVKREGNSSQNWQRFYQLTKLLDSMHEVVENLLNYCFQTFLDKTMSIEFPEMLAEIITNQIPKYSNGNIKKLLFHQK

[5] = target: Glucocorticoid receptor (Homo sapiens) (UniProt P04150); test: GR-EFC Redistribution (AID 451; calls by dose curve; also: potency is read from the fitted curve at half-maximal effect); details: CHO-K1 GR-EFC translocation, beta-gal luminescence, 2 h
Outline: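 CHO-K1 cells expressing nuclear EA and GR-ED fragments of b-gal; compounds titrated up to 46 uM final, 2 h at 37 C. GR nuclear translocation read as complemented b-gal luminescence after 1 h RT detection.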

[6] = target: Mitogen-activated protein kinase 10 (Mus musculus) (UniProt Q61831); test: JNK3 AlphaScreen Assay (AID 530; active = well fitted curve in either direction with a large enough effect, not every such curve was filed as active;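 also: kinase came from lysate of stimulated human HepG2 cells; signal reports phosphorylation of biotinylated GST-cJun 1-79 at Ser73 with 10 µM ATP; % is scaled to controls: 0 for no effect and ±100 for the full control effect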)
Outline: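 Pre-activated (IL-1β/TNFα) JNK3 in HepG2 lysates phosphorylates biotin-GST-cJun(1-79), 10 uM ATP; anti-phospho-cJun(Ser73) AlphaScreen read at room temperature, pH 7.6 Tris buffer. Compounds pre-incubated 15 min as titrations.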

[7] = target: 3',5'-cyclic-AMP phosphodiesterase 4B (Homo sapiens) (UniProt Q07343); test: qHTS Assay for Inhibitors of PDE-IV (AID 607; active = well fitted activation curve with a large enough effect in the main read-out, with a control signal flat, not every such curve was filed as active; also: % of control where 0% means no effect)
3',5'-cyclic-AMP phosphodiesterase 4B (Homo sapiens), sequence (Q07343 whole entry, looked up): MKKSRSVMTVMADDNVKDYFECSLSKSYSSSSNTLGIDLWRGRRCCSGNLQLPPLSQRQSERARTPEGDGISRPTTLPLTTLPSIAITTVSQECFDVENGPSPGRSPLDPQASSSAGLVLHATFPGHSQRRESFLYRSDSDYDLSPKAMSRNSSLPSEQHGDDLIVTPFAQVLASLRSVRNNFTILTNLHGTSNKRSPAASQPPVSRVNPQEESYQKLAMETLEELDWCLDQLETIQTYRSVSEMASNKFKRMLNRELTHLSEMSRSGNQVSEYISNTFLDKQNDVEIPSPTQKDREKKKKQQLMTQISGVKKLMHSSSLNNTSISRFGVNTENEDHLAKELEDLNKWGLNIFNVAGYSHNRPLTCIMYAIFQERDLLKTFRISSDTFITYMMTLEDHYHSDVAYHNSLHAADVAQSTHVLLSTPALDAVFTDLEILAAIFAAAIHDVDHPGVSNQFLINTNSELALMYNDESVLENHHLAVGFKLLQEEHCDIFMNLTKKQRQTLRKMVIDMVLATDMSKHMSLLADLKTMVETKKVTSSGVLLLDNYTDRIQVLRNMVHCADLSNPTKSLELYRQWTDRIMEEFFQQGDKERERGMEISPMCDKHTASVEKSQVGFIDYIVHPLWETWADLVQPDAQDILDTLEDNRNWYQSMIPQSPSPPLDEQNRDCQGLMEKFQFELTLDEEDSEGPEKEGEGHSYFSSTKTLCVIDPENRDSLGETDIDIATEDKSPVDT
Outline: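 HEK293 ACTOne cells with CNG channel (1000/well), endogenous PDE4; membrane potential dye, compounds up to 22.9 uM final. Fluorescence Ex 535/Em 590; RO 20-1724 (100 uM final) as reference.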

[8] = target: Cytochrome P450 3A4 (Homo sapiens) (UniProt P08684); test: qHTS Assay for Inhibitors and Substrates of Cytochrome P450 3A4 (AID 884); also: % is scaled to controls: 0 for no effect and ±100 for the full control effect; nearly all actives have a fitted effect of over 50% in size
Cytochrome P450 3A4 (Homo sapiens), sequence (P08684 whole entry, looked up): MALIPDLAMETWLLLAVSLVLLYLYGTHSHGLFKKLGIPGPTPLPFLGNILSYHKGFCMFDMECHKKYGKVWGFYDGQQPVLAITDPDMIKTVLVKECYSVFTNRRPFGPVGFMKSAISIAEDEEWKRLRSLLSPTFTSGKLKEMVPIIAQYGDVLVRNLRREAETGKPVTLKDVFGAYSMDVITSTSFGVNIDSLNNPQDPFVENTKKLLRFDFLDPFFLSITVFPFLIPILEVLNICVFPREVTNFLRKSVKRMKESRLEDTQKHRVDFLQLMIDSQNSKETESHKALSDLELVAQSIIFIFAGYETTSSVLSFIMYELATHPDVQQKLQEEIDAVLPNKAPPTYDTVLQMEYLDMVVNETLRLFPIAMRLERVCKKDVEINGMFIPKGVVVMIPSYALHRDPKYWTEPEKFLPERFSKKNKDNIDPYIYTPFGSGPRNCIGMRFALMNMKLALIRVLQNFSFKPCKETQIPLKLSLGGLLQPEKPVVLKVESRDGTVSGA
Outline: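 20 nM human CYP3A4 with 25 uM Luciferin-PPXE (at KM) in 200 mM KPO4, preincubated 10 min with compound; NADPH regeneration started a 60 min RT reaction. Luciferin detected by luminescence, normalized to 57 uM ketoconazole as full inhibition.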

[9] = target: Cytochrome P450 3A4 (Homo sapiens) (UniProt P08684); test: qHTS Assay for Activators of Cytochrome P450 3A4 (AID 885); also: nearly all actives have a fitted effect of over 65% in size
Outline: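 Human CYP3A4 (20 nM) with Luciferin-PPXE at 25 uM (its KM) in 200 mM KPO4; 10 min compound preincubation, then NADPH regeneration and 60 min reaction at RT. Luciferin read by luminescence; normalized to 57 uM ketoconazole full inhibition.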

[10] = target: Cytochrome P450 2D6 (Homo sapiens) (UniProt P10635); test: qHTS Assay for Inhibitors and Substrates of Cytochrome P450 2D6 (AID 891); also: potency is read from the fitted curve at half-maximal effect; nearly all actives have a fitted effect of over 60% in size
Cytochrome P450 2D6 (Homo sapiens), sequence (P10635 whole entry, looked up): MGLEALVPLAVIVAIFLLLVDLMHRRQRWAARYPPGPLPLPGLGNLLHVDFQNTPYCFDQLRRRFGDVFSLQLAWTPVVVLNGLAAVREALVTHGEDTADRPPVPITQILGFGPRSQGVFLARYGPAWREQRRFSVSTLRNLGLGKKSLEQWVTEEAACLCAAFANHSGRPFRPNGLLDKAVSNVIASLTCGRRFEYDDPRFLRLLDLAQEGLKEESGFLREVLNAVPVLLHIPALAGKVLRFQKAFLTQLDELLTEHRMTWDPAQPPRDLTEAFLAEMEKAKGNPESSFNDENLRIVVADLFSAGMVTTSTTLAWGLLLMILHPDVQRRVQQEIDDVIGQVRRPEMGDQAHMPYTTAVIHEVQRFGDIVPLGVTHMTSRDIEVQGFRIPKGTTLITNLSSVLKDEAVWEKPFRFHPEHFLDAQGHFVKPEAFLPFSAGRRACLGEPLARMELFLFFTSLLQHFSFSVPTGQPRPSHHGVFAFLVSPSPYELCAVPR
Outline: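 Human CYP2D6 (5 nM) with 30 uM Luciferin-ME EGE (at Km) in 100 mM KPO4, compound preincubated 10 min, then NADPH regeneration system for 60 min at room temperature. Luciferin read by luminescence; normalized to 1.43 uM quinidine.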

[11] = qHTS Assay for Identification of Small Molecule Agonists for Hypoxia Response Element Signaling Pathway (AID 914; active = well fitted activation curve with a large enough effect in the signal ratio, with a control signal flat, not every such curve was filed as active; the % refers to the signal ratio; also: potency is read from the fitted curve at half-maximal effect); details: ME-180 (cervical carcinoma) HRE-bla reporter, beta-lactamase ratio, CoCl2, 17 h; activation: stronger effect = higher value
Outline: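 Positive modulation of EC50 CoCl2-induced hypoxia response element signaling is measured in ME-180 cells with a beta-lactamase reporter. Compounds are titrated, incubation runs 17 hours, and %Activity derives from the blue/green ratio.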

[12] = Confirmation and Secondary Assay for Modulators of Hemoglobin Beta Chain Splicing at IVS2 705 locus (AID 930);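 also: HeLa cells stably expressing the EGFP-705 splicing reporter; GFP fluorescence per well restored by corrected splicing of the IVS2-705 intron in EGFP; % of control where 0% means no effect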
Outline: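 First, HeLa EGFP-705 cells are seeded at 500/well in Optimem with 2% FCS and left overnight. Next, compound or DMSO is added for 2 days. Finally wells are laser-scanned and total peak GFP intensity scored.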

[13] = qHTS Assay for Lipid Storage Modulators (AID 1519; calls by dose curve); details: Drosophila S3 cells, BODIPY lipid droplet/cell ratio, laser cytometry, cells loaded with oleic acid
Outline: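 Cells seeded at 5,000 per well were treated with compounds over a concentration series and loaded with oleic acid (400 uM, as added). Lipid droplet fluorescence (488 nm excitation, 500-530 nm channel) was read by laser-scanning cytometry and normalized to 20 uM Triacsin C.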

[14] = target: DNA dC->dU-editing enzyme APOBEC-3G (Homo sapiens) (UniProt Q9HC16); test: qHTS for inhibitors of Vif-A3G interactions: Validation (AID 588379); also: 0% is about no effect
DNA dC->dU-editing enzyme APOBEC-3G (Homo sapiens), sequence (Q9HC16 whole entry, looked up): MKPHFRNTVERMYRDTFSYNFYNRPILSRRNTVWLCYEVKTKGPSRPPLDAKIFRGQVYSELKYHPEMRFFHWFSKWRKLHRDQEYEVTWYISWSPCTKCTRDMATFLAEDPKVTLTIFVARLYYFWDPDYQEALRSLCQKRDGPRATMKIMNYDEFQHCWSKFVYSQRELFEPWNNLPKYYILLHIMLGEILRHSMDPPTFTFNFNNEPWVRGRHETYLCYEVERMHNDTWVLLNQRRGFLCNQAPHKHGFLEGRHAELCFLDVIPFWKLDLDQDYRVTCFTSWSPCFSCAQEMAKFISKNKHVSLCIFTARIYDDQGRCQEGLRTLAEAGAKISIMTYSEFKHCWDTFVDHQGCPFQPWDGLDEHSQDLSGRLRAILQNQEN
Outline: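 HeLa cells stably expressing Vif and A3G-eYFP, 700 cells/well, incubated overnight at 37 deg C, then exposed to compound overnight at 37 deg C. Inhibition of Vif-mediated degradation read as increased yellow fluorescence (Ex 488/Em 500-530) by laser-scanning cytometry.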

[15] = system: Zika virus NS2B-NS3 protease; test: Primary screen GU AMC qHTS for Zika virus inhibitors (AID 1347154); also: potency is read from the fitted curve at half-maximal effect; nearly all actives have a fitted effect of over 70% in size
Outline: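 Unlinked Zika NS2B hydrophilic domain–NS3 protease complex at 25 nM in 10 mM Tris-HCl pH 8.0, 0.01% Tween 20, with an AMC peptide substrate. Fluorescence change (340/450 nm) over 15 min at room temperature, normalized to controls, fitted to 4-parameter Hill.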

[16] = system: Zika virus NS2B-NS3 protease (linked construct); test: Primary screen NINDS Rhodamine qHTS for Zika virus inhibitors (AID 1347160); also: % is scaled to controls: 0 for no effect and ±100 for the full control effect; nearly all actives have a fitted effect of over 55% in size
Outline: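 Purified NS2B-NS3 protease with the NS2B hydrophilic domain joined by a flexible linker (25 nM) in 10 mM Tris-HCl pH 8.0, 0.01% Tween 20, preincubated 15 min at RT with compound; Rhodamine110 peptide substrate 1.5 µM; fluorescence change over 15 min; 4-parameter Hill fit.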

[17] = OV-KATE Cancer Cell Toxicity qHTS against the NCATS CANVASS Library (AID 1347345); also: % is scaled to controls: 0 for no effect and ±100 for the full control effect
Outline: (§1)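 Quantitative HTS format: an 11-concentration series was applied to 1000 cells/well following a 4-hour attachment. Cultures ran 72 hours before ATP luminescence detection by CellTiter-Glo.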

[18] = U-118MG Cancer Cell Toxicity qHTS against the NCATS CANVASS Library (AID 1347351); also: % is scaled to controls: 0 for no effect and ±100 for the full control effect
Outline: as §1

[19] = COV-362 Cancer Cell Toxicity qHTS against the NCATS CANVASS Library (AID 1347352); also: % is scaled to controls: 0 for no effect and ±100 for the full control effect
Outline: (§2)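 Luminescent ATP read-out (CellTiter-Glo, 15min at room temperature) measures survival after cells face an 11-point compound series for 72 hours at 37 degrees C/5% CO2.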

[20] = A2780 Cisplatin Sensitive Ovarian Cancer Cell Toxicity qHTS against the NCATS CANVASS Library (AID 1347353); also: nearly all actives have a fitted effect of over 60% in size
Outline: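 Luminescent ATP content (ATPLite, 10 min at room temperature) served as the read-out after cells had been exposed to compounds for 72 hours at 37 °C. Dosing followed an 11-point concentration series.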

[21] = UWB1.289-WTBRCA1 Cancer Cell Toxicity qHTS against the NCATS CANVASS Library (AID 1347354); also: % is scaled to controls: 0 for no effect and ±100 for the full control effect
Outline: as §2

[22] = HPAF-II 24hr Apoptosis Induction qHTS against the NCATS CANVASS Library (AID 1347356); also: 0% is about no effect
Outline: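 Luminescent caspase-3/7 signal (DEVD substrate, Caspase-Glo) served as read-out, taken 15 min after reagent addition to HPAF-II cells exposed 24 h to compounds.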

[23] = HEK293 24hr Apoptosis Induction qHTS against the NCATS CANVASS Library (AID 1347359); also: 0% is about no effect
Outline: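 HEK293 cells, 500 per well, exposed to an 11-point compound series for 24 hours at 37 degrees C. Caspase 3/7 activity read by Caspase-Glo luminescence (DEVD substrate) after 15 min at room temperature.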

COc1ccc2c3c([nH]c2c1)C(C)=NCC3
0.146%: max response ([13]; measured here: cell count channel max response)
inactive: outcome [1] | activity change, negative = inhibition [3] -3.75% | Potency [4] > 20.6 µM and > 46 µM | Potency [5] > 20.6 µM and > 46 µM | outcome [6] | Potency [7] | Potency [8] | Potency [9] | outcome [12] | activity change, negative = inhibition ([13]; at 25.7 µM (top of the series)) 1.66% | Potency [14] | Potency [16] | Potency [17] | Potency [18] | Potency [19] | Potency [20] | Potency [21] | outcome [22] | Potency [23]
active: Potency [2] 794 nM and 251 nM | Potency [10] 3.98 µM | Potency [11] 10 µM | Potency [15] 21.2 µM
2.64%: max response ([13]; measured here: lipid channel max response)
